Bioassay records from PubChem.
EWS-Fli block = EWS/Fli transcriptional activity inhibition | A673 NR0B1-luciferase reporter, viability-normalised | inhibition, % at 12.6 µM | actives 0.67% (n = 350,000) | AID 651661;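 active = mean inhibition of at least 50% after viability correction, with every replicate also passing that limit; inconclusive = mean reaches 50% but only one of two replicates passes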;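 note: firefly luciferase signal divided by Alamar Blue viability fluorescence both relative to DMSO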
LMP1 NFkB inh = reduces LMP1-driven NF-kappaB luciferase signal; actives 0.69% (n = 350,000); LMP1-induced NF-kappaB luciferase reporter cells, luminescence; inhibition, % at 12.5 µM; AID 504558; in the data active = inhibition above about 41%; inconclusive = no clear call, values can overlap the other calls;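 note: 0% = neutral control wells and 100% = reference inhibitor control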
LGR2 inh = inhibitors of bursicon-induced Drosophila LGR2 receptor cAMP signaling | HEK293 LGR2, CRE-luciferase, bursicon-stimulated, 4 h | inhibition, % at 9.99 µM | actives 0.35% (n = 380,000);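 active = drop in luminescence signal, shown as inhibition above about 50% in the replicate tests, limit read from the data, passing the limit was not always enough; inconclusive = probably only some replicates passing the limit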;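 note: agonist challenge used bursicon conditioned medium at about half maximal strength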
PAX8 inh HTS = lowers PAX8-driven luciferase in RMG-I cells; AID 652154; actives 1.2% (n = 360,000); RMG-I TPO-luciferase reporter, SteadyGlo, 24 h; inhibition, % at 12.6 µM;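 active = mean replicate inhibition at least 60% with every replicate also reaching 60%; inconclusive = only one of the two criteria is met; inactive = mean below 60% and not all replicates reaching 60%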;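 note: luciferase light reporting Pax8 driven TPO promoter activity; plate controls were median of neutral control wells for no effect and mitoxantrone controls for full effect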
PGC1a acetyl inh = PGC1a acetylation modulation, inhibitor mode; U2OS PGC1a acetylation, AlphaScreen anti-acetyl-lysine; with virally co-expressed GCN5 acetyltransferase; inhibition, % at 15.6 µM; actives 0.17% (n = 350,000); AID 651687;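 active = every replicate shows inhibition of at least 40%; inconclusive = mean inhibition at least 40% but some replicate below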;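 note: 0% = neutral control wells and 100% = positive control wells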
MITF TRPM1 inh = MITF TRPM1 promoter inhibition in SK-MEL-5 cells; SK-MEL-5 TRPM1 promoter luciferase, 24 h; inhibition, % at 12.5 µM; actives 0.83% (n = 330,000); AID 488899;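 active = mean inhibition across replicates of 60% or more, whatever share of single replicates reaches that level; inconclusive = some that reach 60%, reason not given; inactive = mean inhibition across replicates below 60%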
* marks the source's active call; other numbers are inactive results; ? = inconclusive; . = no result given. An excerpt weighted towards active compounds, which were near 2.2% of everything screened.

SMILES | EWS-Fli block | LMP1 NFkB inh | LGR2 inh | PAX8 inh HTS | PGC1a acetyl inh | MITF TRPM1 inh
Cc1cccc(Oc2sc(C(=O)c3ccccc3)c(N)c2C#N)c1C | . | -10 | . | . | 31 | -7
COc1ccc(NC(=O)Nc2ccc3c(c2)C(=O)N([C@H](C)CO)C[C@@H](C)[C@H](CN(C)C(=O)C2CCCCC2)OCCCC[C@H](C)O3)cc1 | 15 | . | 16 | 34 | 2 | .
COc1ccc(NC(=O)Nc2ccc3c(c2)C(=O)N([C@H](C)CO)C[C@H](C)[C@H](CN(C)Cc2ccc(C(F)(F)F)cc2)OCCCC[C@H](C)O3)cc1 | -3 | . | 8 | 99* | -21 | .
CC(C)NC(=O)N[C@@H]1CC[C@H](CC(=O)NCc2ccc(Oc3ccccc3)cc2)O[C@H]1CO | -7 | . | -1 | 9 | 5 | .
Cc1noc(C)c1NC(=O)N(C)C[C@@H]1Oc2ccc(NC(=O)CCCCCC(=O)Nc3ccccc3N)cc2C(=O)N([C@H](C)CO)C[C@H]1C | 8 | . | -5 | -23 | 3 | .
C[C@H]1CN([C@@H](C)CO)C(=O)c2cc(C#CC(C)(C)O)cnc2O[C@@H]1CN(C)C(=O)C1CCC1 | 2 | . | -9 | . | 101* | .
C[C@@H]1CN([C@@H](C)CO)C(=O)c2cc(NC(=O)Nc3ccc(F)cc3)ccc2O[C@@H](C)CCCCO[C@@H]1CN(C)C(=O)C1CCCCC1 | 3 | . | -3 | 13 | 9 | .
O=C(NCCC1CCCCN1S(=O)(=O)c1ccccc1)C(=O)NCc1ccncc1 (centres undefined) | 4 | 3 | -11 | 68* | . | 11
O=C1C=C(Nc2ccccc2O)c2ccccc2C1=O | -2 | -4 | -2 | . | -6 | 100*
Cc1ccc(S(=O)(=O)N2CCN(C(=O)COC(=O)COc3ccc(Cl)c(C)c3)CC2)c(C)c1 | 2 | 1 | 7 | -3 | -1 | 7
Cc1nc2sc(C(c3ccco3)N3CCN(C(c4ccccc4)c4ccccc4)CC3)c(O)n2n1 (centres undefined) | -3 | 8 | -11 | 88* | . | .
C[C@@H]1CN([C@@H](C)CO)C(=O)c2cccc(NC(=O)c3nc4ccccc4s3)c2O[C@@H]1CN(C)CC1CCCCC1 | 6 | . | 17 | . | 19 | .
CC1=C(C(=O)N2CCC=CC2=O)Cc2ccccc21 | 12 | . | . | 95* | -43 | .
CCNC(=O)C[C@H]1CC[C@H]2[C@@H](COC[C@H](O)CN2C(=O)Nc2cccc(OC)c2)O1 | . | . | 14 | . | 0 | .
Cc1c(C(=O)OC2CCCC2)[nH]c2c1C(=O)CC(c1ccco1)C2 (centres undefined) | 28 | 6 | -18 | 76* | 2 | 25
C[C@H]1CN([C@@H](C)CO)C(=O)Cc2cc(NC(=O)Nc3ccc(C(F)(F)F)cc3)ccc2O[C@H]1CN(C)C(=O)Nc1ccc(C(F)(F)F)cc1 | 16 | . | 13 | 86* | -10 | .
C[C@@H]1CCCCO[C@H](CN(C)Cc2ccc(C(F)(F)F)cc2)[C@H](C)CN([C@@H](C)CO)C(=O)c2cc(NC(=O)Nc3ccccc3)ccc2O1 | 23 | . | 12 | 75* | -12 | .
COc1cccc(CNC(=O)C[C@@H]2C=C[C@H](NS(=O)(=O)c3ccccc3OC)[C@@H](CO)O2)c1 | -1 | . | -11 | -17 | -3 | .
C[C@@H]1CN([C@@H](C)CO)C(=O)Cc2cc(NC(=O)Nc3ccc4c(c3)OCO4)ccc2O[C@H]1CN(C)C(=O)Nc1ccc(C(F)(F)F)cc1 | 6 | . | -5 | 18 | 11 | .
COc1ccc(-n2cc(C(=O)c3ccccc3O)cn2)cc1 | 22 | 50* | ? | -19 | . | -9
CO[C@@H]1CN(C)C(=O)c2cc(NS(C)(=O)=O)ccc2OC[C@H](C)N(C(=O)C2CCCCC2)C[C@H]1C | -2 | . | -7 | -23 | . | .
CCOc1ccc(NC2=CC(=O)C(=O)c3ccccc32)cc1 | 12 | 0 | -20 | 49 | . | 102*
COc1cccc(-c2cnc3c(c2)C(=O)N([C@@H](C)CO)C[C@@H](C)[C@H](CN(C)Cc2ccncc2)O3)c1 | -2 | . | -16 | . | -1 | .
CCOC(=O)CCSc1nc(N2CCOCC2)c2c(c1C#N)CC(C)(C)OC2 | 11 | 63* | -4 | 19 | . | -13
CC(C)c1ccc(NC(=O)c2n[nH]c(=O)c3ccccc23)cc1 | -90 | -15 | . | -75 | 108* | -36
SMILES | EWS-Fli block | LMP1 NFkB inh | LGR2 inh | PAX8 inh HTS | PGC1a acetyl inh | MITF TRPM1 inh
C/C(=N/NC(=O)c1cc(C2CC2)[nH]n1)c1cccs1 | . | 60* | . | 53 | -16 | 50
COc1ccc(C(=O)Nc2cc(C)nn2-c2nc3ccccc3[nH]2)c(OC)c1 | -1 | -11 | 0 | -7 | . | 0
C[C@H](CO)N1C[C@H](C)[C@H](CN(C)S(=O)(=O)c2ccc(Cl)cc2)OCCCC[C@H](C)Oc2ccc(NC(=O)c3ccccc3)cc2C1=O | 7 | . | 0 | 33 | 2 | .
C[C@@H]1CN([C@@H](C)CO)C(=O)Cc2cc(NC(=O)Nc3ccccc3)ccc2O[C@H]1CN(C)Cc1ccc(Oc2ccccc2)cc1 | 23 | . | 7 | 82* | -32 | .
COCc1cc(CN2CCCC2)c(O)c2ncccc12 | . | 13 | 4 | . | 3 | 27
COc1cc(C2c3cc4c(cc3OC(C)(N3CCCC3)C2C)OCO4)cc(OC)c1OC (centres undefined) | 23 | -10 | -10 | -3 | 0 | 34
CCCCC1C(=O)N(c2ccccc2)N(c2ccc(O)cc2)C1=O (centres undefined) | 46 | 55* | . | 27 | -52 | 96*
CO[C@H]1CN(C)C(=O)c2ccc(NC(=O)C3CC3)cc2OC[C@H](C)NC[C@@H]1C | . | . | 13 | . | 0 | .
COc1ccc(NC(=O)Nc2ccc3c(c2)[C@@H]2C[C@H](CC(=O)N4CCc5ccccc5C4)O[C@@H](CO)[C@@H]2O3)cc1 | -2 | . | 1 | -21 | 8 | .
CCCNC(=O)N(C)C[C@H]1N[C@@H](CO)[C@@H]1c1ccc(C2=CCCCC2)cc1 | 45 | . | 3 | 103* | -9 | .
OC[C@@H]1[C@H](c2ccc(C#CC3CCCC3)cc2)[C@H]2CN(CCC(F)(F)F)CCCCN12 | 60* | . | 0 | 29 | 81* | .
CN1CCN(C(=S)Nc2ccc(Cl)c(Cl)c2)CC1 | 0 | 5 | 9 | 126* | -1 | -8
COc1ccccc1C(=O)Nc1ccc2c(c1)C(=O)N(C)C[C@H](OC)[C@H](C)CN(C(C)=O)[C@H](C)CO2 | 1 | . | -1 | . | -1 | .
O=C(C[C@@H]1CC[C@H](NC(=O)c2ccc3c(c2)OCO3)[C@@H](CO)O1)NCc1ccc(Cl)cc1 | 2 | . | -10 | 8 | 1 | .
COC(=O)c1ccc(CSc2n[nH]c(C)n2)o1 | 1 | 0 | -16 | 78* | 2 | 10
O=C(NCc1ccccc1)c1cc(C2CCCN(C(=O)C3CC3)C2)on1 (centres undefined) | -31 | . | -14 | -14 | -5 | .
Cc1ccc(S(=O)(=O)/C(=C/Cl)NC(=O)c2ccccc2)cc1 | . | -8 | 40 | 94* | . | 33
CCN(c1ccccc1)S(=O)(=O)c1ccc(Cl)c(NC(=O)Nc2ccc(Cl)cc2C#N)c1 | -5 | 85* | 34 | 10 | -6 | 9
CCc1ccc(OCC(=O)O/N=C(\N)c2ccccn2)cc1 | -68 | . | -36 | -141 | 2 | .
